From PubChem BioAssay (EPA / NIEHS)
Activity calls are given as the source filed them. Rule for the calls, unless noted: active = hit-call score of the fitted dose curve at least 0.9, where 1 is the maximum; inactive = score below 0.9.

What was measured:
[1] = CEETOX_H295R_11DCORT_noMTC: CeeTox H295R High-throughput Steroidogenesis Assay for 11-Deoxycortisol (11DCORT), maximum tolerated concentration (MTC) filtered results only (AID 2283911); details: actives raise or lower the signal
In short: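 Steroidogenesis was stimulated in H295R cells with 10 uM forskolin for 48 h before a 48 h chemical exposure. Secreted 11-deoxycortisol was measured by tandem mass spectrometry and fitted bidirectionally against DMSO controls.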

[2] = CEETOX_H295R_OHPREG_noMTC: CeeTox H295R High-throughput Steroidogenesis Assay for OH-Pregnenolone (OHPREG), maximum tolerated concentration (MTC) filtered results only (AID 2283912); details: actives raise or lower the signal
In short: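 H295R human adrenal cells, forskolin-prestimulated (10 uM, 48 h), then exposed to test chemical in 0.1% DMSO for 48 h. 17alpha-hydroxypregnenolone in medium measured by HPLC-MS/MS after MTBE extraction; bidirectional fit versus DMSO, concentrations not MTC-filtered.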

[3] = CEETOX_H295R_OHPROG_noMTC: CeeTox H295R High-throughput Steroidogenesis Assay for OH-Progesterone (OHPROG), maximum tolerated concentration (MTC) filtered results only (AID 2283914); details: actives raise or lower the signal
In short: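 H295R human adrenal cells prestimulated 48 h with 10 uM forskolin, then exposed 48 h to test chemical (0.1% DMSO final). Medium 17alpha-hydroxyprogesterone extracted with MTBE, quantified by HPLC-MS/MS; bidirectional fit versus DMSO, concentrations not MTC-filtered.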

[4] = CEETOX_H295R_CORTISOL_noMTC: CeeTox H295R High-throughput Steroidogenesis Assay for Cortisol, maximum tolerated concentration (MTC) filtered results only (AID 2283916); details: actives raise or lower the signal
In short: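 H295R adrenal cells were pre-stimulated 48 h with 10 uM forskolin, then exposed 48 h to test chemical in 0.1% DMSO. Medium cortisol was measured by MTBE extraction and HPLC-MS/MS; bidirectional fit versus DMSO, concentrations not MTC-filtered.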

[5] = CEETOX_H295R_CORTIC_noMTC: CeeTox H295R High-throughput Steroidogenesis Assay for Corticosterone (CORTIC), maximum tolerated concentration (MTC) filtered results only (AID 2283917); details: actives raise or lower the signal
In short: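 H295R, 10 uM forskolin prestim 48 h → test chem (0.1% DMSO final) 48 h → media MTBE extraction → HPLC-MS/MS corticosterone. Bidirectional fit vs DMSO baseline; no MTT-based MTC filtering.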

[6] = CEETOX_H295R_PROG_noMTC: CeeTox H295R High-throughput Steroidogenesis Assay for Progesterone (PROG), maximum tolerated concentration (MTC) filtered results only (AID 2283920); details: actives raise or lower the signal
In short: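 H295R human adrenal cells were prestimulated 48 h with 10 uM forskolin, then exposed 48 h to test chemical (0.1% DMSO final). Progesterone in medium was quantified by HPLC-MS/MS; bidirectional fitting versus DMSO, concentrations not MTC-filtered.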

[7] = molecular target: PGR (gene 5241) (UniProt P06401); experiment: TOX21_PR_BLA_Followup_Antagonist_ratio: Tox21 HEK293 Progesterone Receptor (PR) Antagonism Beta-lactamase Follow-Up Assay, Ratio (AID 2283934; active = hit-call score of the fitted dose curve at least 0.9, where 1 is the maximum)
Sequence of PGR (gene 5241) (P06401 whole entry, looked up): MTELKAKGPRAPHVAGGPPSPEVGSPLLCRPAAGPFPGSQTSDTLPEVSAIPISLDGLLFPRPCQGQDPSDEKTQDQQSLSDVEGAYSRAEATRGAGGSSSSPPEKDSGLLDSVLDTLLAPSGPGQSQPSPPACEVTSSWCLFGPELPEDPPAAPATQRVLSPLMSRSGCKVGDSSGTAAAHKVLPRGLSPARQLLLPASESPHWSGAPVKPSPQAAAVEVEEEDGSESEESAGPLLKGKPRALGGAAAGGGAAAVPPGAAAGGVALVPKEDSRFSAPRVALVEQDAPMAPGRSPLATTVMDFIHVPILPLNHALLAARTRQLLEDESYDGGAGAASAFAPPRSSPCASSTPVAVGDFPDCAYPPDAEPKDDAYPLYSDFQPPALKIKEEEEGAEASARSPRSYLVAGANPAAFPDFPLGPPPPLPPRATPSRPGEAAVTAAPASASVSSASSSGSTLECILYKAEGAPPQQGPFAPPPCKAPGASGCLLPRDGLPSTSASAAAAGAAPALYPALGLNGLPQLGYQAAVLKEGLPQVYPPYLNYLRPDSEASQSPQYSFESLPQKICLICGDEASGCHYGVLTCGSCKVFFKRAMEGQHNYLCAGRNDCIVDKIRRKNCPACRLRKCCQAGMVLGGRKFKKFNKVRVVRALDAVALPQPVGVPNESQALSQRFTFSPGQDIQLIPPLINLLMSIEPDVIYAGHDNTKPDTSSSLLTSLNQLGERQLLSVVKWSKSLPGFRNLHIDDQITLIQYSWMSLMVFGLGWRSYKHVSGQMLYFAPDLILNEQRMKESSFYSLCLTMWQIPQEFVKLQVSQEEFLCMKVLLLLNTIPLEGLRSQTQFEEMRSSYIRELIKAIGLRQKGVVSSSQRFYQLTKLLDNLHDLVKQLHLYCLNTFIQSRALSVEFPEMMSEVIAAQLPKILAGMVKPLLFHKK
In short: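 HEK293T PR-UAS-bla, 2% CS-FBS; 6 hr plating, then cpd + R5020 (1 nM final), 16 hr 37C/5% CO2. B/G FRET substrate 2 h RT. Ratio ch2/ch1 vs DMSO; CellTiter-Glo viability multiplexed, autofluorescence checked.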

[8] = CEETOX_H295R_DOC_noMTC: CeeTox H295R High-throughput Steroidogenesis Assay for DOC, maximum tolerated concentration (MTC) filtered results only (AID 2283918); details: actives raise or lower the signal
Protocol: CEETOX_H295R is a cell-based, multiplexed-readout assay that uses H295R, a human adrenal gland cell line, with measurements taken at 48 hours after chemical dosing in a 96-well plate.CEETOX_H295R_DOC_noMTC is one of 12 assay component(s) measured or calculated from the CEETOX_H295R assay (11 hormones and 1 viability assay). It is designed to make measurements of hormone induction, a form of inducible reporter, as detected with absorbance signals by HPLC-MS-MS technology. The concentrations for these components have not been pre-filtered for the maximum tolerated concentration (MTC) based on the MTT assay (_noMTC).Data from the assay component CEETOX_H295R_DOC_noMTC was analyzed into 1 assay endpoint. This assay endpoint, CEETOX_H295R_DOC_noMTC, was analyzed with bidirectional fitting relative to DMSO as the negative control and baseline of activity. Using a type of inducible reporter, gain or loss-of-signal activity using HPLC-MS-MS was used to understand synthesis of 11-Deoxycorticosterone in H295R cell line at 48hr of chemical exposure, without filtering concentrations for maximum tolerated concentration (MTC). To generalize the intended target to other relatable targets, this assay endpoint is annotated to the steroid hormone intended target family, where the subfamily is glucocorticoids.
Cell culture and media preparation procedures were conducted in accordance with OECD Test No. 456 guidelines, with minor modifications. H295R cells (ATCC CRL-2128) were expanded for 5 passages and frozen in batches in liquid nitrogen. […] For steroid quantification, media samples were shipped to OpAns, LLC (Durham, NC) on dry ice, and samples were thawed to room temperature prior to liquid-liquid extraction. […] Steroid hormones were separated by HPLC, eluted using a reverse phase C18 gradient with electrospray positive ionization, followed by quantification by tandem mass spectrometry (MS/MS). Data were acquired on a MassHunter Workstation Acquisition version B03.01 (Agilent Technologies, Inc.) and processed using MassHunter Quantitative Analysis for QQQ. Accuracy was determined for each hormone analyte from 3 standards to determine upper and lower limits of quantification (ULOQ and LLOQ, respectively) using a 7-point standard curve. Precision and accuracy of the extraction and quantification methods were calculated as the percent relative standard deviation (%RSD) of the spiked standards and percent spiked standard recovered, respectively. The goal was to achieve 100% accuracy (i.e., recover all spiked-in standard at quantification with minimal loss during run time) and good precision (i.e., have %RSD <15% to ensure reproducibility). Test medium was removed following chemical exposure, and cell viability was evaluated in the same wells by MTT. […]

[9] = CEETOX_H295R_ESTRADIOL_noMTC: CeeTox H295R High-throughput Steroidogenesis Assay for Estradiol, maximum tolerated concentration (MTC) filtered results only (AID 2283919); details: actives raise or lower the signal
Protocol: CEETOX_H295R is a cell-based, multiplexed-readout assay that uses H295R, a human adrenal gland cell line, with measurements taken at 48 hours after chemical dosing in a 96-well plate.CEETOX_H295R_ESTRADIOL_noMTC is one of 12 assay component(s) measured or calculated from the CEETOX_H295R assay (11 hormones and 1 viability assay). It is designed to make measurements of hormone induction, a form of inducible reporter, as detected with absorbance signals by HPLC-MS-MS technology. The concentrations for these components have not been pre-filtered for the maximum tolerated concentration (MTC) based on the MTT assay (_noMTC).Data from the assay component CEETOX_H295R_ESTRADIOL_noMTC was analyzed into 1 assay endpoint. This assay endpoint, CEETOX_H295R_ESTRADIOL_noMTC, was analyzed with bidirectional fitting relative to DMSO as the negative control and baseline of activity. […]
Cell culture and media preparation procedures were conducted in accordance with OECD Test No. 456 guidelines, with minor modifications. […] For steroid quantification, media samples were shipped to OpAns, LLC (Durham, NC) on dry ice, and samples were thawed to room temperature prior to liquid-liquid extraction. […] Steroid hormones were separated by HPLC, eluted using a reverse phase C18 gradient with electrospray positive ionization, followed by quantification by tandem mass spectrometry (MS/MS). […]

[10] = CEETOX_H295R_ESTRONE_noMTC: CeeTox H295R High-throughput Steroidogenesis Assay for Estrone, maximum tolerated concentration (MTC) filtered results only (AID 2283921); details: actives raise or lower the signal
In short: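 H295R cells prestimulated 48 h with 10 uM forskolin, then exposed 48 h to chemical in 0.1% DMSO; medium estrone measured by HPLC-MS/MS after MTBE extraction and dansyl derivatization, fitted bidirectionally versus DMSO without MTT-based MTC filtering.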

Measured: AC50

Brc1ccc(Oc2ccccc2)cc1
inactive: [1] | [2] | [3] | [4] | [5] | [6]

Clc1ccc(C(c2ccc(Cl)cc2)C(Cl)(Cl)Cl)cc1
active: [7] 34.8 µM

C[C@]12C=CC3=C4CCC(=O)C=C4CC[C@H]3[C@@H]1CC[C@@H]2O
inactive: [7]

ClC1=C(Cl)[C@]2(Cl)[C@H]3[C@H]([C@@H]4C=C[C@H]3C4)[C@@]1(Cl)C2(Cl)Cl
active: [7] 46.1 µM

O=[N+]([O-])c1ccc(Oc2ccc(Cl)cc2Cl)cc1
active: [7] 20.6 µM

CC(C)COC(=O)c1ccccc1C(=O)OCC(C)C
not listed: [7]
inactive: all other assays above

CCCCCOC(=O)c1ccccc1C(=O)OCCCCC
not listed: [7]
inactive: all other assays above

C=CCc1ccc2c(c1)OCO2
not listed: [7] | [9] | [10]
inactive: all other assays above

Clc1ccc(C(c2ccc(Cl)cc2)C(Cl)Cl)cc1
active: [7] 31.5 µM

CCCCOC(=O)c1ccccc1C(=O)OCc1ccccc1
not listed: [9] | [10]
inactive: all other assays above
